Most compounds without a hit are left out; they make up all but 1.2% or so of the library.
RGS8-Gao reg – RGS8-Galphao binding modulators, primary screen, biochemical, multiplexed bead flow cytometry | actives lie on both sides | response (percent of control binding), % at 10 µM | 220,000 compounds, 0.34% hits; in the data active = response below about 60% or above about 140%; inactive = in between;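 also: Galphao activated as the GDP aluminium fluoride complex binding bead-coupled RGS8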
GSH bead fluor – compound fluorescence on glutathione beads, profiling panel, artefact control, biophysical, 488/530 nm, flow cytometry | GSH beads flow cytometry, compound fluorescence 488/530 nm; stronger effect = higher value | fluorescence (KMESF) at 10 µM | 190,000 compounds, 0.25% hits | AID 1776, 2009; in the data active = fluorescence above about 89;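 also: glutathione beads carrying GST-tagged Bcl family fusion proteins plus one bare bead set; values are compound well signal with DMSO vehicle wells as background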
RGS16-Gao HTS – modulators of RGS16 binding to Galphao, primary screen, biochemical, human proteins, multiplexed bead flow cytometry. AID 1441, 2008. binding response (% of control), % at 10 µM. bead-based flow cytometry RGS16-Galphao binding, fluorescence; actives lie on both sides. Regulator of G-protein signaling 16 (Homo sapiens) + Guanine nucleotide-binding protein …. 220,000 compounds, 0.38% hits;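 also: Galphao activated by GDP with aluminum fluoride before binding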
RGS7-Gao – RGS7-Galphao binding modulators, primary screen, biochemical, multiplexed bead flow cytometry. binding response (% of control), % at 10 µM. Guanine nucleotide-binding protein G(o) subunit alpha (Homo sapiens), P09471. actives lie on both sides. 220,000 compounds, 0.35% hits; in the data active = binding response below about 49% or above about 150%; inconclusive = no clear call, values can overlap the other calls; inactive = in between;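 also: fluorescent Galphao held in activated GDP-AlF4 state binding bead-coupled RGS7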
RGS4-Gao reg – modulators of RGS4 binding to Galphao, primary screen, biochemical, multiplexed bead flow cytometry | actives lie on both sides | binding response (% of control), % at 10 µM | 220,000 compounds, 0.33% hits | Guanine nucleotide-binding protein G(o) subunit alpha (Homo sapiens), P09471; in the data active = binding response below about 49% or above about 150%; inactive = in between;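 also: fluorescent Galphao activated with aluminum fluoride binding bead-coupled RGS4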
Avidin fluor – green autofluorescence of compounds with avidin beads – biophysical, 488/530 nm, flow cytometry, artefact control, profiling panel; fluorescence (KMESF) at 10 µM; compound fluorescence 488/530 nm; stronger effect = higher value; 220,000 compounds, 0.38% hits; in the data active = fluorescence above about 47
RGS-Gao – modulators of RGS–Galpha-o binding, primary screen, biochemical, multiplexed beads, flow cytometry, RGS4/7/8/16/19; 1,600 compounds, 99% hits; AID 1504, 2009; RGS4–Galpha-o binding response, % at 10 µM; shares compounds with RGS16-Gao HTS; multiplexed bead flow cytometry;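 also: fluorescently labeled Galpha-o bound to GDP with aluminium fluoride binding biotinylated RGS beads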
Biotin-avidin – disruption of biotin probe capture by avidin, counter-screen for RGS protein interaction modulators, biochemical, flow cytometry, bead-based; inhibition, % at 10 µM; streptavidin beads, fluorescein-biotin binding; 1,700 tested, under 10 active; shares compounds with RGS16-Gao HTS; AID 1783, 2009;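 active = inhibition above 50%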;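 also: median green fluorescence of gated singlet beads compared with DMSO control wells; 0% = DMSO wells and 100% = complete loss of bead fluorescence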
RGS8-Gao single – RGS8-Galphao binding modulators, confirmation, biochemical, multiplexed bead flow cytometry, single concentration | shares compounds with RGS16-Gao HTS | bead-based flow cytometry RGS8-Galphao binding, fluorescence; actives lie on both sides | binding response (% of control), % at 10 µM | 1,700 compounds, 3% hits | AID 1836, 2009; in the data active = binding response below about 72% or above about 130%; inactive = in between;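 also: Galphao activated as GDP AlF4 complex before binding bead RGS8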
RGS7-Gao confirm – RGS7-Galphao binding modulators, confirmation, biochemical, multiplexed bead flow cytometry, single concentration | shares compounds with RGS16-Gao HTS | bead-based flow cytometry RGS7-Galphao binding; actives lie on both sides | response (percent of control binding), % at 10 µM | 1,700 compounds, 7.8% hits; in the data active = response below about 75% or above about 130%; inactive = in between;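 also: fluorescent Galphao activated with GDP and aluminum fluoride binding bead-coupled RGS7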
RGS16-Gao conf – modulators of RGS16-Galphao protein binding, confirmation, biochemical, single concentration, multiplexed bead flow cytometry; shares compounds with RGS16-Gao HTS; bead-based flow cytometry; actives lie on both sides; response (% of control binding), % at 10 µM; 1,700 compounds, 4% hits; in the data active = response below about 74% or above about 130%; inactive = in between;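 also: Galphao activated as the GDP aluminium fluoride complex binding bead-coupled RGS16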
RGS4-Gao confirm – modulators of RGS4-Galphao protein binding, confirmation, biochemical, single concentration, multiplexed bead flow cytometry; shares compounds with RGS16-Gao HTS; actives lie on both sides; binding response (% of control), % at 10 µM; 1,700 compounds, 4% hits; AID 1840, 2009; in the data active = binding response below about 74% or above about 130%; inactive = in between
RGS19-Gao conf – regulators of RGS19-Galphao binding, confirmation, biochemical, single point, multiplexed bead flow cytometry. shares compounds with RGS16-Gao HTS. bead-based flow cytometry RGS19-Galphao binding; actives lie on both sides. response (percent of control binding), % at 10 µM. 1,700 compounds, 5% hits; in the data active = response below about 50% or above about 160%; inactive = in between;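 also: 100% = no compound control and 0% = blank background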
The depositor's hits bear a star; ? = inconclusive; · = not tested or not shown; [ ] = another dose, or the depositor's remark. Unless noted, no rule for the calls is given here.

SMILES	RGS8-Gao reg	GSH bead fluor	RGS16-Gao HTS	RGS7-Gao	RGS4-Gao reg	Avidin fluor	RGS-Gao	Biotin-avidin	RGS8-Gao single	RGS7-Gao confirm	RGS16-Gao conf	RGS4-Gao confirm	RGS19-Gao conf
COc1ccc(Nc2ccc(S(=O)(=O)N3CCCCCC3)cc2[N+](=O)[O-])cc1	103	9	107	·	105	7	·	2	90	88	89	91	78
CS(=O)(=O)NCCOc1ccc(S(=O)(=O)NCCOc2ccccc2)cc1	101	11	98	?	102	10	·	·	·	·	·	·	·
O=C(C[n+]1ccc(-c2nnc3n2CCC3)cc1)c1ccc(Cl)c(Cl)c1	103	7	105	·	100	6	·	2	96	82	92	89	67
CCc1nnc(SCc2ccc(OC)c(Br)c2)n1N	44*	24	33	35*	40*	15	·	-2	105	101	110	101	104
CCOC(=O)C(C(=O)OCC)C(Nc1ccccc1)c1ccccc1 (stereo not drawn)	73	9	9.4*	79	77	6	77*	-2	99	95	100	98	90
O=C(O)C1CCCCC1C(=O)Nc1ccc(Cl)cc1Cl (stereo not drawn)	98	14	90	91	90	12	·	·	·	·	·	·	·
CC(C)C(=O)N(Cc1ccccc1)c1ccccn1	113	38	244*[activator]	208*[activator]	251*[activator]	116*	·	-2	102	98	100	100	100
O=C(NCCc1ccccc1F)/C(=C/c1cccnc1)NC(=O)c1ccccc1	96	13	78	97	101	6	·	·	·	·	·	·	·
COCCCNc1ccnc2c(Cl)cccc12	99	39	·	101	98	·	·	0	100	97	99	100	113
CCOC(=O)c1c(C)[nH]c(C)c1C(=O)CSc1nc2ccccc2c(=O)n1-c1ccc(CC)cc1	103	9	108	99	100	4	·	·	·	·	·	·	·
Cc1ccc(CSCCC(=O)NCCc2ccc(Cl)cc2)cc1	112	17	212	212*[activator]	188*[activator]	121*	·	2	95	95	95	97	87

Screens deposited in PubChem by NMMLSC.
